{"source": "PubChem BioAssay (EPA / NIEHS)", "note": "Calls of active or inactive are those of the source. Rule for the calls: active = hit-call score of the fitted dose curve at least 0.9, where 1 is the maximum; inactive = score below 0.9.", "data": [{"assay": "CCTE_Harrill_HTTr_Apoptosis_MCF7: CCTE's 6-hour Apoptosis Assessment for the High-Throughput Transcriptomics (HTTr) Platform, in MCF-7 cells cultured in DMEM + 10% fetal bovine serum, Harrill Lab (AID 2284011)", "excerpt": "This is a cell-based assay that evaluates apoptosis using high content imaging to evaluate activation of caspase-3/7 using the CellEvent Caspase 3/7 Green detection reagent in 384-well format.One of seven assay components measured from the CCTE_Harrill_HTTr_Apoptosis assay. This was part of a full screening experiment. This is a cell-based assay that evaluates apoptosis in MCF-7 cells cultured in DMEM + 10% fetal bovine serum. High content imaging is used to evaluate activation of caspase-3/7 using the CellEvent Caspase 3/7 Green detection reagent. Measurements are taken at 6 hours after chemical dosing in 384-well format.The assay component endpoint CCTE_Harrill_HTTr_Apoptosis_MCF7 was analyzed with bidirectional fitting relation to DMSO as the negative control and baseline of activity. Using a type of viability reporter, gain-of-signal activity can be used to evaluate activation of caspase-3/7 using the CellEvent Caspase 3/7 Green detection reagent to understand changes in apoptosis. To generalize the intended target to other relatable targets, this assay endpoint is annotated to cell cycle, where the subfamily is apoptosis.\nChemicals were tested in MCF7 cells in an eight point dilution series with a six hour exposure duration.", "values": [{"compound": "Oc1ccc(/C=C/c2cc(O)cc(O)c2)cc1", "outcome": "inactive"}, {"compound": "N#Cc1ccc(C2CCCc3cncn32)cc1", "note": "(stereo not given)", "outcome": "inactive"}, {"compound": "C=C(C)C1CC=C(C)CC1", "note": "(stereo not given)", "outcome": "inactive"}, {"compound": "C=C[C@@]1(C)CC(=O)[C@]2(O)[C@@]3(C)[C@@H](O)CCC(C)(C)[C@@H]3[C@H](O)[C@H](OC(C)=O)[C@@]2(C)O1", "outcome": "inactive"}, {"compound": "CCOC(=O)/C=C\\C(=O)OCC", "outcome": "inactive"}, {"compound": "CC(C)CO", "outcome": "inactive"}, {"compound": "CC(C)(O)Cc1ccccc1", "outcome": "inactive"}, {"compound": "NNS(=O)(=O)c1ccc(Oc2ccc(S(=O)(=O)NN)cc2)cc1", "outcome": "inactive"}, {"compound": "C=Cc1ccc(OC(C)=O)cc1", "outcome": "inactive"}, {"compound": "O=C(Oc1ccccc1)c1ccccc1O", "outcome": "inactive"}, {"compound": "CC1=CCC(C(C)C)C=C1", "note": "(stereo not given)", "outcome": "inactive"}, {"compound": "CC=CC(=O)OCC(C)C", "outcome": "inactive"}, {"compound": "CC(C)=CCl", "outcome": "inactive"}, {"compound": "N=C1C=CC(=C(c2ccc(N)cc2)c2ccc(N)cc2)C=C1", "outcome": "inactive"}, {"compound": "CCCCOCCOC(=O)COc1ccc(Cl)cc1Cl", "outcome": "inactive"}, {"compound": "CC(=O)OCc1ccccc1", "outcome": "inactive"}, {"compound": "CC/C=C\\CCOC(=O)c1ccccc1O", "outcome": "inactive"}, {"compound": "Clc1cc(Cl)c(Cl)c(Cl)c1Cl", "outcome": "inactive"}, {"compound": "CCC(C)C(=O)OC", "note": "(stereo not given)", "outcome": "inactive"}, {"compound": "COc1ccc(C(=O)c2ccccc2)c(O)c1", "outcome": "inactive"}, {"compound": "CC(=O)/C=C/C1C(C)=CCCC1(C)C", "note": "(stereo not given)", "outcome": "inactive"}, {"compound": "CC(=O)OC/C=C(/C)CCC=C(C)C", "outcome": "inactive"}, {"compound": "C=C(C)[C@@H]1CC=C(C)CC1", "outcome": "inactive"}, {"compound": "Cc1c(C(=O)c2c[nH]n(C)c2=O)ccc(S(C)(=O)=O)c1C1=NOCC1", "outcome": "inactive"}, {"compound": "O=C(O)/C=C/c1ccccc1", "outcome": "inactive"}, {"compound": "CCCC(C)C(=O)OCC", "note": "(stereo not given)", "outcome": "inactive"}, {"compound": "Nc1ncnc2nc[nH]c12", "outcome": "inactive"}, {"compound": "CC(C)(C)NC(=O)[C@H]1CC[C@H]2[C@@H]3CC[C@H]4NC(=O)C=C[C@]4(C)[C@H]3CC[C@]12C", "outcome": "inactive"}, {"compound": "O=C(O)CCC(=O)O", "outcome": "inactive"}, {"compound": "c1ccc2c(c1)[nH]c1ccccc12", "outcome": "inactive"}, {"compound": "CC1CCC(=O)C1=O", "note": "(stereo not given)", "outcome": "inactive"}, {"compound": "Nc1ccc(C(=O)O)cc1", "outcome": "inactive"}, {"compound": "CC(=O)c1ccc(S(=O)(=O)NC(=O)NC2CCCCC2)cc1", "outcome": "inactive"}, {"compound": "CCCCC1C(=O)N(c2ccccc2)N(c2ccccc2)C1=O", "outcome": "inactive"}, {"compound": "CCCCCCCCCCCCCC(=O)OC(C)C", "outcome": "inactive"}, {"compound": "CCOC(=O)C1=NOC(c2ccccc2)(c2ccccc2)C1", "outcome": "inactive"}, {"compound": "CN(C)c1ccc2nc3ccc(=[N+](C)C)cc-3sc2c1", "outcome": "inactive"}, {"compound": "Cc1ccc([N+](=O)[O-])cc1N", "outcome": "inactive"}, {"compound": "CC(=O)OC1CCCCC1C(C)(C)C", "note": "(stereo not given)", "outcome": "inactive"}, {"compound": "CC(C)[N+](C)(CCOC(=O)C1c2ccccc2Oc2ccccc21)C(C)C", "outcome": "inactive"}]}]}
